Source: PubChem BioAssay (NCATS)
Inconclusive results are not listed. Activity calls are given as the source filed them. Unless noted, the call rests on the fitted dose curve.

How the values were obtained:
[1] = qHTS profiling of the MIPE4 collection as inhibitors of Plasmodium falciparum (3D7) proliferation (AID 743344; call rule not given here;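 further: scaled between DMSO vehicle wells and 0.29 µM artemisinin as full inhibition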); details: P. falciparum 3D7 in erythrocytes, SYBR Green DNA fluorescence, 72 h; at 28.5 µM unless noted
How it was run: (§1)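 Parasite DNA was quantified by SYBR Green I fluorescence (ex 485, em 535 nm) after overnight lysis in saponin/Triton buffer at room temperature. Cultures at 0.3% parasitemia and 2.5% hematocrit were first exposed to compound for 72 h at 37 C; signals were normalised to artemisinin (0.29 uM) and vehicle wells.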

[2] = qHTS profiling of the MIPE4 collection as inhibitors of Plasmodium falciparum (DD2) proliferation (Rep 2) (AID 743346; call rule not given here); details: P. falciparum Dd2 in erythrocytes, SYBR Green DNA, 72 h; at 28.5 µM unless noted
How it was run: as §1

[3] = qHTS profiling of the MIPE4 collection as inhibitors of Plasmodium falciparum (HB3) proliferation (AID 743347; call rule not given here;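 further: plate controls were DMSO vehicle wells for no effect and artemisinin wells for full effect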); details: P. falciparum HB3 in erythrocytes, SYBR Green DNA, 72 h; at 28.5 µM unless noted
How it was run: as §1

[4] = qHTS for Inhibitors of the Functional Ribonucleoprotein Complex (vRNP) of Lassa (LASV) Arenavirus: LASV Primary Screen - GLuc reporter signal (AID 1347082; calls by dose curve; tested in HEK293 reporter line; further: on the % scale 0 is the no-effect control and ±100 the full control effect; nearly all actives have a fitted effect of over 60% in size)
[5] = qHTS for Inhibitors of the Functional Ribonucleoprotein Complex (vRNP) of Lassa (LASV) Arenavirus: Viability assay - alamar blue signal for LASV Primary Screen (AID 1347083; calls by dose curve; tested in HEK293 reporter line; further: on the % scale 0 is the no-effect control and ±100 the full control effect; nearly all actives have a fitted effect of over 80% in size)
[6] = qHTS for Inhibitors of the Functional Ribonucleoprotein Complex (vRNP) of Lymphocytic Choriomeningitis Arenaviruses (LCMV): Viability assay - alamar blue signal for LCMV Primary Screen (AID 1347085; calls by dose curve; tested in HEK293 reporter line; further: on the % scale 0 is the no-effect control and ±100 the full control effect; nearly all actives have a fitted effect of over 80% in size)
[7] = molecular target: Nucleoprotein (Lymphocytic choriomeningitis virus (strain Armstrong)) (UniProt P09992); assay: qHTS for Inhibitors of the Functional Ribonucleoprotein Complex (vRNP) of Lymphocytic Choriomeningitis Arenaviruses (LCMV): LCMV Primary Screen - GLuc reporter signal (AID 1347086); further: on the % scale 0 is the no-effect control and ±100 the full control effect; nearly all actives have a fitted effect of over 70% in size
[8] = Cytotoxicity counterscreen for inhibitors of SARS-CoV-2 cell entry (AID 1645845); further: nearly all actives have a fitted effect of over 50% in size
How it was run: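 Counterscreen run in the same HEK293-ACE2 line as the pseudotyped-particle entry assay, without particles. Viability after 48 h at 37 C was read as ATP luminescence, scaled between cell-containing and cell-free wells.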

[9] = Primary qHTS to identify inhibitors of SARS-CoV-2 cell entry (AID 1645846); details: activity change, negative = inhibition: at 57.1 µM (top of the series) unless noted; further: nearly all actives have a fitted effect of over 45% in size
How it was run: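 HEK293-ACE2 (Expi293F, stable hACE2), 1500 cells/well, o/n 37C; cpd 23 nL pin, 1 h; MLV-PP w/ SARS-CoV-2-S (Wuhan-Hu-1, Δ19 C-term); 48 h 37C; Bright-Glo luminescence; normalized vs S-PP and bald PP.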

[10] = molecular target: Nuclear receptor subfamily 1 group I member 3 (Homo sapiens) (UniProt Q14994); assay: Primary qHTS for antagonist of constitutive androstane receptor (CAR) against the NCATS DSHEA and TCM libraries (AID 1794836; active means well fitted curve in the direction sought with a large enough effect; an effect the other way counts as inactive or inconclusive;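 further: HepG2 cells stably expressing hCAR with CYP2B6 luciferase reporter stimulated by CITCO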)
How it was run: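 HepG2-CYP2B6-hCAR cells, attached 5 h, given compounds plus CITCO agonist […], incubated 24 h at 37 C. Luciferase luminescence read, multiplexed with CellTiter-Fluor viability (Ex/Em 405/540 nm).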

[11] = molecular target: Ferritin light chain (Equus caballus) (UniProt P02791); assay: qHTS Validation Assay for Identification of Novel General Anesthetics (AID 2323; active means well fitted curve in the direction sought with a large enough effect; an effect the other way counts as inactive or inconclusive; further: on the % scale 0 is the no-effect control and ±100 the full control effect)
How it was run: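 10 uM horse-spleen apoferritin + 1-AMA (50% saturated, PBS); cpd pin-transferred, 10 min RT. Ex 380/Em 535 nm endpoint. Activity normalized between free 1-AMA and 1-AMA/apoferritin; 4-parameter Hill fit of concentration-response.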

[12] = molecular target: RecQ-like DNA helicase BLM (Homo sapiens) (UniProt P54132); assay: qHTS Validation Assay for Inhibitors of Bloom's syndrome helicase (BLM) (AID 2364; active means well fitted curve in the direction sought with a large enough effect; an effect the other way counts as inactive or inconclusive; further: potency means the concentration at half of the fitted maximal effect)
How it was run: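 50 nM BLM preincubated 15 min at room temperature with compound in pH 8.0 Tris buffer containing 2.5 ug/ml poly(dI-dC); started with 200 nM TAMRA/BHQ-2 forked duplex and 2 mM ATP (final). Unwinding read as TAMRA fluorescence increase, two reads 2 h apart.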

[13] = Validation screen for inhibitors of Lassa infection (AID 463096); further: on the % scale 0 is the no-effect control and ±100 the full control effect
[14] = molecular target: Thioredoxin reductase 1, cytoplasmic (Rattus norvegicus) (UniProt O89049); assay: qHTS Assay for Substrates of Mammalian Selenoprotein Thioredoxin Reductase 1 (TrxR1) (AID 488772; active means well fitted curve in the direction sought with a large enough effect; an effect the other way counts as inactive or inconclusive;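 further: 0% is about no effect; a drop in NADPH fluorescence below the no-compound background marks a TrxR1 substrate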)
How it was run: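 In this dual-purpose format, potential substrates are identified from the first fluorescence read after selenite addition, not from the 8-minute delta. Rat enzyme is preincubated with NADPH and then with compound at ~22 deg C.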

[15] = molecular target: M-phase phosphoprotein 8 (Homo sapiens) (UniProt Q99549); assay: qHTS Validation Assay for Inhibitors for MPP8 Chromodomain Interactions with Methylated Histone Tails (AID 488949; active means well fitted curve in the direction sought with a large enough effect; an effect the other way counts as inactive or inconclusive;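 further: AlphaScreen signal from MPP8 chromodomain bound to biotinylated H3K9me3 peptide; top concentration of the series differs between compounds; on the % scale 0 is the no-effect control and ±100 the full control effect; nearly all actives have a fitted effect of over 55% in size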)
How it was run: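 AlphaScreen read-out: streptavidin donor and nickel chelate acceptor beads (final 10 ug/mL), 30 min in the dark at RT. Complex of 50 nM MPP8 and 50 nM b-H3(1-18)K9me3 peptide had been exposed to compounds for 30 min beforehand.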

[16] = Validation screen for small molecules that induce genotoxicity in human embryonic kidney (HEK293T) cells expressing luciferase-tagged ELG1 (AID 493106; active means well fitted curve in the direction sought with a large enough effect; an effect the other way counts as inactive or inconclusive; further: 0% is about no effect)
How it was run: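 ELG1-luciferase reporter readout (ONE-Glo, 30 min, room temperature) after 16 hr compound treatment at 37 °C of HEK293T cells at 2,000 per well. Rising luminescence flags genotoxic stress.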

[17] = Inducers of the Endoplasmic Reticulum Stress Response (ERSR) in human glioma: Validation (AID 504836; active means well fitted curve in the direction sought with a large enough effect; an effect the other way counts as inactive or inconclusive; further: 0% is about no effect)
How it was run: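 Stably transfected U87-MG glioma cells carrying a GRP78-based luciferase sensor; 16 h compound incubation. Luminescence end-point read 10 min after Bright-Glo addition at room temperature.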

[18] = molecular target: Ubiquitin carboxyl-terminal hydrolase 1 (Homo sapiens) (UniProt O94782); assay: Inhibitors of USP1/UAF1: Pilot qHTS (AID 504865; active means well fitted curve in the direction sought with a large enough effect; an effect the other way counts as inactive or inconclusive;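 further: rhodamine fluorescence freed from ubiquitin-rhodamine substrate followed over time; top concentration of the series differs between compounds; on the % scale 0 is the no-effect control and ±100 the full control effect; nearly all actives have a fitted effect of over 35% in size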)
How it was run: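 1nM USP1/UAF1 + cpd, 15 min RT; start w/ Ub-Rho 150nM final; kinetic FL 480/540 nm, 6 reads q60 s. Buffer 50mM HEPES pH 7.8, 0.5mM EDTA, 1mM TCEP, 0.01% Tween-20, 0.1 mg/ml BSA.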

[19] = qHTS assay for small molecule agonists of the antioxidant response element (ARE) signaling pathway (AID 651741; active means well fitted activation curve with a large enough effect in the signal ratio; the % refers to the signal ratio; further: potency means the concentration at half of the fitted maximal effect)
How it was run: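 Stably integrated ARE-beta-lactamase reporter HepG2 cells; 16 h compound incubation, 37 C; LiveBLAzer FRET substrate 2 h at room temperature; fluorescence intensity.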

[20] = qHTS assay for small molecule activators of the p53 signaling pathway (AID 651743; active means well fitted activation curve with a large enough effect in the signal ratio, not every such curve was filed as active; the % refers to the signal ratio; further: potency means the concentration at half of the fitted maximal effect); details: HCT-116 p53RE-bla, beta-lactamase FRET ratio, 16 h; activation: stronger effect = higher value
How it was run: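 Following 16 hours of compound exposure at 37 C, HCT-116 cells bearing the p53RE-bla reporter were loaded with LiveBLAzer B/G FRET substrate for 2 hours at room temperature and fluorescence intensity was recorded.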

[21] = molecular target: Arylsulfatase A (Homo sapiens) (UniProt P15289); assay: qHTS screen for enhancers of Arylsulfatase A (ASA1): LOPAC Validation Assay (AID 720538; active means well fitted curve in the direction sought with a large enough effect; an effect the other way counts as inactive or inconclusive; further: 0% is about no effect)
How it was run: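 Read-out: fluorescence at Ex=525/Em=598 nm after 1N NaOH final stop. Patient fibroblasts carrying ASA-I179S had 48h compound exposure, then 14h room-temperature pNCS hydrolysis (0.5mM final) in lysis buffer. Signal increase = enhanced activity.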

[22] = qHTS assay for small molecule agonists of the antioxidant response element (ARE) signaling pathway measured by Nrf2-dependant transcriptional activity - cell viability counter screen (AID 720653; active means well fitted curve in the direction sought with a large enough effect in the repeat runs; an effect the other way counts as inactive or inconclusive; further: potency means the concentration at half of the fitted maximal effect); details: ARE-bla HepG2 viability, CellTiter-Glo ATP luminescence, 16 h; max response: stronger effect = lower value
How it was run: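 ARE-bla HepG2 cells treated with compounds for 16 h at 37C; this counter screen measures viability as intracellular ATP by CellTiter-Glo luminescence after 30 min at room temperature.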

[23] = molecular target: Alpha-galactosidase (Coffea arabica) (UniProt Q42656); assay: Counterscreen for Glucocerebrosidase Inhibitors: qHTS Assay for Coffee Bean alpha-Galactosidase at pH 4.5 (AID 957; active means well fitted curve in the direction sought with a large enough effect; an effect the other way counts as inactive or inconclusive;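 further: plate controls were enzyme alone for no effect and no enzyme for full effect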)
How it was run: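 Fluorogenic qHTS at pH 4.5 (citrate buffer with Tween-20): 2 nM enzyme, 80 uM 4-MU-alpha-galactoside substrate, compound titrated 0.7 nM to 77 uM, 20 min room temperature. Glycine/NaOH stop; 4-MU read Ex 365/Em 440; Hill-equation AC50 against no-enzyme and enzyme controls.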

[24] = molecular target: Alpha-galactosidase (Coffea arabica) (UniProt Q42656); assay: Counterscreen for Glucocerebrosidase Inhibitors: qHTS Assay for Coffee Bean alpha-Galactosidase at pH 5.9 (AID 998; active means well fitted curve in the direction sought with a large enough effect; an effect the other way counts as inactive or inconclusive;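 further: plate controls were uninhibited enzyme for no effect and no-enzyme basal signal for full effect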)
How it was run: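 Enzyme 2 nM + cpd (0.7 nM–77 uM titration) + 4-MU-alpha-Gal 80 uM, pH 5.9 citrate/Tween-20, RT 20 min, NaOH/glycine stop pH 10, fluor 365/440. Normalized to no-enzyme and full-activity controls; Hill-fit AC50.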

[25] = qHTS profiling of the MIPE4 collection as inhibitors of Plasmodium falciparum (DD2) proliferation (AID 743345; call rule not given here); details: P. falciparum Dd2 in erythrocytes, SYBR Green DNA, 72 h; at 28.5 µM unless noted
How it was run: as §1

[26] = molecular target: Bile acid receptor (Homo sapiens) (UniProt Q96RI1); assay: qHTS assay for small molecule agonists of farnesoid X receptor signaling (AID 588527); details: HEK293T FXR-UAS-bla, beta-lactamase ratio, 16 h; activation: stronger effect = higher value;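 further: 0% = vehicle basal and 100% = reference agonist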
How it was run: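 FXR-UAS-bla HEK293T, 10% dialyzed FBS; cpds up to 92 uM titration, 16 h 37 C; CCF4 dye 2 h RT; fluorescence. Normalized to chenodeoxycholic acid 100 uM (100%) and DMSO (0%); Hill fit gives EC50, efficacy.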

Sequence of Nucleoprotein (Lymphocytic choriomeningitis virus (strain Armstrong)) (P09992 whole entry, looked up): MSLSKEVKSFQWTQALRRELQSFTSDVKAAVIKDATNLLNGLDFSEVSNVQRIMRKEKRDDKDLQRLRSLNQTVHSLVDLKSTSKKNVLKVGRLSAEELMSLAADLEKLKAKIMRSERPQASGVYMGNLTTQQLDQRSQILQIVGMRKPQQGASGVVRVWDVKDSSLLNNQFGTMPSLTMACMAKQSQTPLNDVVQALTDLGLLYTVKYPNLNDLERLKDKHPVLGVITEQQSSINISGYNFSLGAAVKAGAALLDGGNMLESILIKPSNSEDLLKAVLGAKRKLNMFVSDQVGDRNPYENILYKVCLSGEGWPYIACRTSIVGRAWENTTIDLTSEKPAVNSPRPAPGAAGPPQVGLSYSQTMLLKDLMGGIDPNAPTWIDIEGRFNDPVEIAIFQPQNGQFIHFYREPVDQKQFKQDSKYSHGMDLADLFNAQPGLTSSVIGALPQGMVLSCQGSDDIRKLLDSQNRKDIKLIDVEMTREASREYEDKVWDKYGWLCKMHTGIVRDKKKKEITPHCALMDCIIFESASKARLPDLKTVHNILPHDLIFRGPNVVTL
Sequence of Alpha-galactosidase (Coffea arabica) (Q42656 whole entry, looked up): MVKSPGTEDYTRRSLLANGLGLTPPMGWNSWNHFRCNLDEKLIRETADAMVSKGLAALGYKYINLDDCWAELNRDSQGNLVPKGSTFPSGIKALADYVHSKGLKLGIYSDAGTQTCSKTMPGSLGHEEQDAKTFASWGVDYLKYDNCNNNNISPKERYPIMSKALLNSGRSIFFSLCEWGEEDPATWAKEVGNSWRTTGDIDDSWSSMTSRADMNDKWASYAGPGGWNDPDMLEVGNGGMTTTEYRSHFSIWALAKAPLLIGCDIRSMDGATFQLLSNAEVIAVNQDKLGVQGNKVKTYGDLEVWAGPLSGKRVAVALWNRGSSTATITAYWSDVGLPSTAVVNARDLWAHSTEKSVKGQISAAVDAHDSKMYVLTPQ
Sequence of M-phase phosphoprotein 8 (Homo sapiens) (Q99549 whole entry, looked up): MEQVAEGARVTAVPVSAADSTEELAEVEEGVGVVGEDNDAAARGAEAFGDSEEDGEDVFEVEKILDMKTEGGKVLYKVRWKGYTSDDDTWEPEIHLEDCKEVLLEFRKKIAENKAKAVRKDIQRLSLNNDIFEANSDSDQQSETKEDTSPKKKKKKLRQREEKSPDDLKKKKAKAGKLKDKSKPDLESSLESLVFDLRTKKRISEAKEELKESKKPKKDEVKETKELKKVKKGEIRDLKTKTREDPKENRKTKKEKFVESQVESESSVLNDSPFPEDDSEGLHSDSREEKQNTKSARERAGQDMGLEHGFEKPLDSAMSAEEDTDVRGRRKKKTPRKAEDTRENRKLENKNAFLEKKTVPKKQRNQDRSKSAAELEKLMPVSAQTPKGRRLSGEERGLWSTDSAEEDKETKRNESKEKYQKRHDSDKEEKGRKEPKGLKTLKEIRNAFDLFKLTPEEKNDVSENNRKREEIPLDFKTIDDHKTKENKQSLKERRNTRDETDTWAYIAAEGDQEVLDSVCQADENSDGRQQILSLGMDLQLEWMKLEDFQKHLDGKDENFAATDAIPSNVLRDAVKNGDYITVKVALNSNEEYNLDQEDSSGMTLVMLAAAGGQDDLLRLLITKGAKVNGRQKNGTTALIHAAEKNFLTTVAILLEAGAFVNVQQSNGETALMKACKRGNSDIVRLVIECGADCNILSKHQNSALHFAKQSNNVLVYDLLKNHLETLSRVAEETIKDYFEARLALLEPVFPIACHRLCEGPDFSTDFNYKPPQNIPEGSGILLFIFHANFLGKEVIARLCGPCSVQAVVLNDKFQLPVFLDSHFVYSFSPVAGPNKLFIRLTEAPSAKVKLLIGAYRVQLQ
Sequence of Ferritin light chain (Equus caballus) (P02791 2-175 limits assumed): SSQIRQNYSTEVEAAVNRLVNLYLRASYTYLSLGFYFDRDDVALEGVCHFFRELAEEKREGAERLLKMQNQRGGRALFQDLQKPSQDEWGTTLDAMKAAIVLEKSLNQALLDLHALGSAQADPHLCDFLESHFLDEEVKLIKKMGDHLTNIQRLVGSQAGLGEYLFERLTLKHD
Sequence of Ubiquitin carboxyl-terminal hydrolase 1 (Homo sapiens) (O94782 whole entry, looked up): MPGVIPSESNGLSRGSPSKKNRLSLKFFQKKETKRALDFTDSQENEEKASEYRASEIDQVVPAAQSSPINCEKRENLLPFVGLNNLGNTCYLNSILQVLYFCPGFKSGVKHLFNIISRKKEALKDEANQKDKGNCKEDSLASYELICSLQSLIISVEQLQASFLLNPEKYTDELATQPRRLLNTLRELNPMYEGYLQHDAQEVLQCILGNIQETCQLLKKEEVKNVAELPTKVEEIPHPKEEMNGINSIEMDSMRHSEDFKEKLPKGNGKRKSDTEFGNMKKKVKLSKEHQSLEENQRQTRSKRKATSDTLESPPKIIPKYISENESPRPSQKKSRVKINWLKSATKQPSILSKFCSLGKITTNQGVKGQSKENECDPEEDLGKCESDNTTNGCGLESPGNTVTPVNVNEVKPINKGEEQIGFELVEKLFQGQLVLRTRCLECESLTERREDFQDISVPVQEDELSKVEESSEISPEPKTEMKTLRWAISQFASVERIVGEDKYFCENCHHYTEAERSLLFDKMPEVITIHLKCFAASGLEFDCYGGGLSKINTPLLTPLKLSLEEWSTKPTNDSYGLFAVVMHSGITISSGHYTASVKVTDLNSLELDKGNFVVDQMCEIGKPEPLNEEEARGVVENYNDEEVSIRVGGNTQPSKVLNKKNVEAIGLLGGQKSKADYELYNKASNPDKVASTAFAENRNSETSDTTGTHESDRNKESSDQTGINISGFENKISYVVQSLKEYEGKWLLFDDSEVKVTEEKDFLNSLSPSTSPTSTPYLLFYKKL
Sequence of Arylsulfatase A (Homo sapiens) (P15289 whole entry, looked up): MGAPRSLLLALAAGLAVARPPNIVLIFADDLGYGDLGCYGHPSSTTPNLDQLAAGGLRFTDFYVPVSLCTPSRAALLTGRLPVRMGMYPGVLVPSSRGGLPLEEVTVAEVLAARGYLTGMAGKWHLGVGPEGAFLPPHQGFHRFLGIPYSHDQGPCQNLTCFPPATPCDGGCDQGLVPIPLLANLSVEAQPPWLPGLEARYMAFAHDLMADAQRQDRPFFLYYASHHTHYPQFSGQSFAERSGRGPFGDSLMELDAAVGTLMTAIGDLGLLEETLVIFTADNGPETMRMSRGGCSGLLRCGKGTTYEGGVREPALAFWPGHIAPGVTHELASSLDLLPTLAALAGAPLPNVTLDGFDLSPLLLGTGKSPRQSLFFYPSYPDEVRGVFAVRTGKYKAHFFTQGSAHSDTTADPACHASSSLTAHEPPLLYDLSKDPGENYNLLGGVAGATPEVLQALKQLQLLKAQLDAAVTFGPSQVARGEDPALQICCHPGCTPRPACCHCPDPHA
Sequence of Bile acid receptor (Homo sapiens) (Q96RI1 whole entry, looked up): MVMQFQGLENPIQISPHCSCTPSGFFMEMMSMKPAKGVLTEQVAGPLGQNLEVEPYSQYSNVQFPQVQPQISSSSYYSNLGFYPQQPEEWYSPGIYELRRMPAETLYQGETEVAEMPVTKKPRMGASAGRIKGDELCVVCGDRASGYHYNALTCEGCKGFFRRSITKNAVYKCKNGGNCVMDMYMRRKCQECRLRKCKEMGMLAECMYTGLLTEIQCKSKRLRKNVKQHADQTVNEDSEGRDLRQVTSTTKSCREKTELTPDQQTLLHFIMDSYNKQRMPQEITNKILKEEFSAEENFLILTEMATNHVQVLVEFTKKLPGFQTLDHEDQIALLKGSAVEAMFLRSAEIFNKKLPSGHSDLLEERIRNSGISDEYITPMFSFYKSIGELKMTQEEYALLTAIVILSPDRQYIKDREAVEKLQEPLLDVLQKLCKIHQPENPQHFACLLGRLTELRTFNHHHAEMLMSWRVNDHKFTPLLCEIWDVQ
Sequence of Nuclear receptor subfamily 1 group I member 3 (Homo sapiens) (Q14994 whole entry, looked up): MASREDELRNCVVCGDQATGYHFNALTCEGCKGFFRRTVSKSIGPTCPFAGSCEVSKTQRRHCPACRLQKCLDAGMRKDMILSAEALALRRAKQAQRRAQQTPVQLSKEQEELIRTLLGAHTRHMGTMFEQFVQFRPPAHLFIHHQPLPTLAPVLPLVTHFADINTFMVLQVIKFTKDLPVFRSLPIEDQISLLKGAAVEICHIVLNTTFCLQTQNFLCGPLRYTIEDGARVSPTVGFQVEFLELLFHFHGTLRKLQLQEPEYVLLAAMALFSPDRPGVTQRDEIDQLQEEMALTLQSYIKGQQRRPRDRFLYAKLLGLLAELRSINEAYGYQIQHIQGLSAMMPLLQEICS
Sequence of Thioredoxin reductase 1, cytoplasmic (Rattus norvegicus) (O89049 whole entry, looked up): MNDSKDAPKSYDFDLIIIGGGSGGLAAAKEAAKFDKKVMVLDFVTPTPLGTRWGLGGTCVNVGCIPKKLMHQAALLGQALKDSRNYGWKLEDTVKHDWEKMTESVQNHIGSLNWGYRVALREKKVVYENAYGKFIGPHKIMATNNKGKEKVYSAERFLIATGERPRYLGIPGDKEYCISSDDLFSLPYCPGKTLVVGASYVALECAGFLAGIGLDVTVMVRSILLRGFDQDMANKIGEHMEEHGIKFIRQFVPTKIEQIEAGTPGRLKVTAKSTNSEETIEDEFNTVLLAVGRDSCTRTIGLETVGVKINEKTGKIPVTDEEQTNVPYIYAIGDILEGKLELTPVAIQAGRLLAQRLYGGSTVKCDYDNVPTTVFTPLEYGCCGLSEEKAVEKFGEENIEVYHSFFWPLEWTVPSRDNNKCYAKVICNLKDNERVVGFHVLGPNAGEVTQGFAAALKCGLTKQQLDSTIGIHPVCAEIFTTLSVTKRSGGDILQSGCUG

C=C(C)[C@@H]1CC[C@]2(C(=O)O)CC[C@]3(C)[C@H](CC[C@@H]4[C@@]5(C)CC[C@H](O)C(C)(C)[C@@H]5CC[C@]43C)[C@@H]12
inactive: Potency [4] | Potency [5] | Potency [6] | Potency [7] | Potency [8] | Potency [9] | Potency [10]
60.5%: parasite growth, % of DMSO control [1]
97%: parasite growth, % of control (lower = inhibition) [2]
208%: growth, % of control [3]

Nc1nc(N)c2nc(CNc3ccc(C(=O)NC(CCC(=O)O)C(=O)O)cc3)cnc2n1 (stereo not drawn)
inactive: outcome [11] | Potency [13] | outcome [14] | Potency [15] | outcome [16] | outcome [17] | Potency [18] | Potency [21] | Potency [4] | Potency [5] | Potency [6] | Potency [7] | Potency [8] | Potency [9]
active: Potency [12] 20 µM | Potency [19] 0.077 µM | Potency [20] 0.1 µM | Potency [22] 0.0126 µM

COc1cccc(-c2cc(=O)c3ccccc3o2)c1N
inactive: outcome [23] | outcome [24] | outcome [17] | Potency [4] | Potency [5] | Potency [6] | Potency [7] | Potency [8] | Potency [9]

NC(=O)c1cccc(N)c1
inactive: outcome [24] | Potency [13] | outcome [17] | Potency [4] | Potency [5] | Potency [6] | Potency [7] | Potency [8] | Potency [9]

COc1c(N2C[C@@H]3CCCN[C@H]3C2)c(F)cc2c(=O)c(C(=O)O)cn(C3CC3)c12
inactive: Potency [4] | Potency [5] | Potency [6] | Potency [7] | Potency [8]
2.05%: activity change, negative = inhibition [9]

C[C@H](NC(=O)Cc1cc(F)cc(F)c1)C(=O)N[C@H](C(=O)OC(C)(C)C)c1ccccc1
inactive: Potency [4] | Potency [5] | Potency [6] | Potency [7] | Potency [8]
-33%: activity change, negative = inhibition [9]

COC1CCC(N(C(=O)C2CCC(C)CC2)c2cc(C3=CCCCC3)sc2C(=O)O)CC1 (stereo not drawn)
61.5%: parasite growth remaining, % of DMSO control (lower = more inhibition) [25]
44.7%: parasite growth, % of control (lower = inhibition) [2]
inactive: Potency [4] | Potency [5] | Potency [6] | Potency [7] | Potency [8]
31.6%: parasite growth, % of DMSO control [1]
1.37%: activity change, negative = inhibition [9]

O=c1cc(-c2ccccc2)oc2cc(O)cc(O)c12
inactive: Potency [4] | Potency [5] | Potency [6] | Potency [7] | Potency [8] | Potency [9]

O=c1c(O)c(-c2ccc(O)cc2O)oc2cc(O)cc(O)c12
0.962%: activity change, negative = inhibition [9]
inactive: outcome [23] | outcome [24] | outcome [17] | activation [26] -2.26% | Potency [4] | Potency [5] | Potency [6] | Potency [7] | Potency [8]
